Laboratory results: PubChem BioAssay (NCATS)
“And” between values parts separate entries of the source, which are not always exact repeats. Equal entries are not always repeated. Records with an inconclusive call do not appear. The source made the active and inactive calls. Unless noted, calls follow the shape of the dose curve; as a rule, active = well fitted curve in the direction sought with a large enough effect; inconclusive = small, poorly fitted or top-dose-only effect, or another doubt; inactive = no such curve, though single readings can be large; an effect the other way counts as inactive or inconclusive.

Legend:
[1] = Cell Viability - BJ (AID 421; calls by dose curve;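 also: potency is read from the fitted curve at half-maximal effect; cells exposed to compound for 40 hours at 37 °C before readout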); conditions: BJ fibroblast viability, qHTS
Outline: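 Normal human BJ foreskin fibroblasts, 1500/well in complete medium, treated 40 hr at 37 °C. Cellular ATP by CellTiter-Glo luminescence; normalized to DMSO and 100 uM tamoxifen, AC50 from Hill fit.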

[2] = Cell Viability - HepG2 (AID 433; calls by dose curve;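 also: potency is read from the fitted curve at half-maximal effect; cells exposed to compound for 40 hours; potency for ATP loss meaning cytotoxicity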); conditions: qHTS
Outline: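 In this qHTS format, a 40 h, 37 °C compound incubation of HepG2 cells in complete medium precedes a 20 min CellTiter-Glo step at room temperature. Tamoxifen and doxorubicin serve as positive controls; Hill-equation fits yield AC50.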

[3] = Cell Viability - Mesenchymal (AID 546); conditions: mesenchymal cells viability, qHTS; activity change, negative = cytotoxicity: at 91.7 µM (top of the series);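 also: cells exposed to compound for 40 hours before reading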
Outline: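 In this qHTS cytotoxicity format, glomerulus-derived human mesenchymal kidney cells received compound for 40 hr, then luciferase-based ATP quantitation. Concentration-response data were fitted with the Hill equation.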

[4] = Cellular Toxicity (caspase-3) Jurkat (AID 655); conditions: Jurkat caspase-3 activation, luminescence; caspase-3 activation: at 92.2 µM (top of the series), DMSO = 0%, tamoxifen = 100%;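 also: cells exposed to compound for 16 h at 37 °C before reading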; also: potency is read from the fitted curve at half-maximal effect
Outline: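 qHTS in human Jurkat T-cell leukemia line: 16 hr compound treatment at 37 °C, caspase-3/7 activity measured by Caspase-Glo luminescence. AC50 derived from Hill equation.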

[5] = Cell Viability - LYMP1-002 - Assay at 16 hr (AID 948); conditions: LYMP1-002 lymphoblastoid cell viability; series mostly up to 92.2 µM; also: potency is read from the fitted curve at half-maximal effect;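 as to activity change, negative = cytotoxicity: 0% = DMSO alone and full effect = 92 µM tetraoctylammonium bromide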
Outline: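 In this qHTS, lymphoblastoid LYMP1-002 cells (human) receive compounds for 16 hr at 37 C. Viability is taken from CellTiter-Glo ATP luminescence, and AC50 derives from standard Hill fits.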

[6] = MultiTox-Fluor Cytotoxicity Assay - LYMP1-002 - Live Cells (AID 955); conditions: LYMP1-002 lymphoblastoid live-cell protease fluorescence viability; series mostly up to 46.1 µM;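 also: cells exposed to compound for 16 hours; % is scaled to controls: 0 for no effect and ±100 for the full control effect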
Outline: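 Cells were seeded at 2500 per well and incubated 5 hr. Compounds were then added for 16 hr at 37 C, followed by MultiTox-Fluor reagent for 60 min at room temperature and fluorescence reading of viable-cell protease signal.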

[7] = Cell Viability - LYMP2-003 (AID 965); conditions: LYMP2-003 lymphoblastoid cell viability; series mostly up to 92.2 µM;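 also: cells exposed to compounds for 24 h before reading; nearly all actives have a fitted effect of over 50% in size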; also: potency is read from the fitted curve at half-maximal effect;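 as to activity change, negative = cytotoxicity: 0% = DMSO only and full effect = 92 µM tetraoctylammonium bromide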
Outline: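 qHTS, human lymphoblastoid line, 2500 cells/well, complete medium. 24 h drug, 37 C. ATP-based luminescent readout; Hill-fit AC50.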

[8] = Cell Viability - LYMP2-011 (AID 969); conditions: LYMP2-011 lymphoblastoid cells viability; series mostly up to 92.2 µM; also: nearly all actives have a fitted effect of over 60% in size; also: potency is read from the fitted curve at half-maximal effect
Outline: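 In this qHTS cytotoxicity format, compounds are tested across concentrations on human lymphoblastoid cells in complete medium for 24 hours at 37 C. Viability is taken as cellular ATP measured by luciferase luminescence.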

[9] = Cell Viability - LYMP2-013 (AID 970); conditions: LYMP2-013 lymphoblastoid cells viability; series mostly up to 92.2 µM; also: nearly all actives have a fitted effect of over 55% in size; also: potency is read from the fitted curve at half-maximal effect
Outline: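 Cytotoxicity is scored as a concentration-dependent drop in intracellular ATP in human lymphoblastoid cells after 24 hr compound exposure at 37 C. ATP is quantified by luciferase luminescence, and AC50 values come from Hill-equation modeling.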

[10] = Cell Viability - LYMP2-023 (AID 975); conditions: LYMP2-023 lymphoblastoid cell viability; series mostly up to 92.2 µM; also: nearly all actives have a fitted effect of over 55% in size; also: potency is read from the fitted curve at half-maximal effect;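 as to activity change, negative = cytotoxicity: plate controls were DMSO only for no effect and 92 µM tetraoctylammonium bromide control for full effect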
Outline: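 Steps: seed 2500 human lymphoblastoid cells per well, incubate 5 hr at 37 C, add compound for 24 hr at 37 C, add CellTiter-Glo, hold 30 min at room temperature, read luminescence. AC50 derived by Hill modelling.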

[11] = Cell Viability - LYMP2-002 (AID 977); conditions: LYMP2-002 lymphoblastoid cell viability, qHTS; series mostly up to 92.2 µM;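 also: compound exposure lasted 24 h at 37 °C; plate controls were DMSO only for no effect and 92 µM tetraoctylammonium bromide for full effect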
Outline: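 In this qHTS viability screen, 2500 human lymphoblastoid cells per well receive compound for 24 hr at 37 C, and luciferase-based ATP luminescence gives the viability signal. Tetraoctylammonium bromide serves as positive control.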

[12] = Cell Viability - LYMP2-006 (AID 978); conditions: LYMP2-006 lymphoblastoid cell viability, qHTS; series mostly up to 92.2 µM; also: nearly all actives have a fitted effect of over 60% in size; also: potency is read from the fitted curve at half-maximal effect; as to activity change, negative = cytotoxicity: % is scaled to controls: 0 for no effect and ±100 for the full control effect
Outline: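 In this cytotoxicity screen, the human lymphoblastoid line grew in complete medium with test compounds for 24 hr at 37 C. Cellular ATP served as the viability signal.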

[13] = Cell Viability - LYMP2-008 (AID 980); conditions: LYMP2-008 lymphoblastoid cell viability, qHTS; series mostly up to 92.2 µM; also: nearly all actives have a fitted effect of over 60% in size; also: potency is read from the fitted curve at half-maximal effect; as to activity change, negative = cytotoxicity: % is scaled to controls: 0 for no effect and ±100 for the full control effect
Outline: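 Cells seeded at 2500/well and rested 5 hr at 37 C; compounds added over a concentration range and incubated 24 hr at 37 C; CellTiter-Glo added, 30 min at room temperature; luminescence read and AC50 fitted with Hill model.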

[14] = Cell Viability - LYMP2-012 (AID 982); conditions: LYMP2-012 lymphoblastoid cell viability qHTS; series mostly up to 92.2 µM;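 also: cellular ATP by luciferase luminescence where a drop means cytotoxicity; cells exposed to compound for one day before reading; nearly all actives have a fitted effect of over 55% in size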; also: potency is read from the fitted curve at half-maximal effect;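 as to activity change, negative = cytotoxicity: 0% = DMSO only and full loss = 92 µM tetraoctylammonium bromide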
[15] = Cell Viability - LYMP2-020 (AID 986); conditions: series mostly up to 92.2 µM; also: nearly all actives have a fitted effect of over 55% in size; also: potency is read from the fitted curve at half-maximal effect
Outline: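 Seed 2500 cells per well and incubate 5 hr at 37 C. Add compounds at a concentration series and incubate 24 hr at 37 C. Add CellTiter-Glo, wait 30 min at RT, read luminescence, and fit a Hill curve for AC50.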

[16] = Cell Viability - LYMP2-022 (AID 987); conditions: LYMP2-022 lymphoblastoid cell viability; series mostly up to 92.2 µM; also: nearly all actives have a fitted effect of over 55% in size; also: potency is read from the fitted curve at half-maximal effect
Outline: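 Cells were seeded at 2500 per well, rested 5 hr at 37 C, and treated with titrated compounds for 24 hr at 37 C. Cellular ATP was then quantified by luciferase luminescence, and AC50 values were derived from Hill-modelled concentration-response curves.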

[17] = Cell Viability - LYMP2-024 (AID 988); conditions: LYMP2-024 lymphoblastoid cell viability; series mostly up to 92.2 µM; also: nearly all actives have a fitted effect of over 60% in size; also: potency is read from the fitted curve at half-maximal effect;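 as to activity change, negative = cytotoxicity: plate controls were DMSO only for no effect and 92 µM tetraoctylammonium bromide for full effect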
Outline: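 qHTS cytotoxicity, human lymphoblastoid line, complete medium; 24 h cpd treatment, 37 C; CellTiter-Glo ATP luminescence readout; tetraoctylammonium bromide positive control; AC50 via Hill fit.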

[18] = Cell Viability - LYMP1-002 - Assay at 40 hr (AID 994); conditions: LYMP1-002 lymphoblastoid cell viability; series mostly up to 92.2 µM; also: nearly all actives have a fitted effect of over 60% in size; also: potency is read from the fitted curve at half-maximal effect
Outline: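 Cells are plated at 2500 per well and rested 5 hr at 37 C. Compounds are added and incubated 40 hr at 37 C. CellTiter-Glo reagent is added for 30 min at room temperature before luminescence is read.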

[19] = qHTS assay for small molecule antagonists of retinoid X receptor alpha signaling (AID 588546); conditions: HEK293T RXRa-UAS-bla, beta-lactamase ratio, antagonist mode; measured here: W530 green channel, cytotoxicity proxy;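 also: cells stimulated with 9-cis-retinoic acid as agonist; % is scaled to controls: 0 for no effect and ±100 for the full control effect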
Outline: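 Beta-lactamase reporter inhibition, read as CCF4 fluorescence ratio (ex 405, em 460/530 nm) after 2 h at RT. HEK293T UAS-bla cells, 2500/well, were stimulated with 9-cis-RA at 500 or 100 nM final alongside test compound for 18 h at 37 C.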

[20] = qHTS assay for environmental chemicals that activate the Aryl hydrocarbon Receptor (AhR) signaling pathway (AID 651777); conditions: 1A2-DRE human hepatoma cells, luciferase, 24 h; activation: stronger effect = higher value; also: % of control where 0% means no effect; nearly all actives have a fitted effect of over 15% in size
Outline: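 Measured luciferase activity, read 30 min after One-Glo addition at room temperature, from human hepatoma cells bearing a dioxin response element–CYP1A2 promoter reporter and exposed to compound for 24 hr at 37 C.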

Nc1cc([N+](=O)[O-])ccc1O
inactive: Potency [1] > 92 µM | Potency [2] > 92 µM | Potency [3] | Potency [4] | Potency [5] | outcome [6] | Potency [7] | Potency [8] | Potency [9] | Potency [10] | Potency [11] | Potency [12] | Potency [13] | Potency [14] | Potency [15] | Potency [16] | Potency [17] | Potency [18] | activation [20] 12.6% and 2.53%
-1.99% and 10.2%: max response [19]

Oc1ccc2c(c1)OCO2
inactive: Potency [1] > 92 µM | Potency [2] > 92 µM | Potency [3] | Potency [4] | Potency [5] | outcome [6] | Potency [7] | Potency [8] | Potency [9] | Potency [10] | Potency [11] | Potency [12] | Potency [13] | Potency [14] | Potency [15] | Potency [16] | Potency [17] | Potency [18] | activation [20] -0.0594%
5.56%: max response [19]

O=[N+]([O-])c1ccccc1Nc1ccccc1
inactive: Potency [1] > 92 µM | Potency [2] > 92 µM | Potency [3] | Potency [4] | Potency [5] | outcome [6] | Potency [7] | Potency [8] | Potency [9] | Potency [10] | Potency [11] | Potency [12] | Potency [13] | Potency [14] | Potency [15] | Potency [16] | Potency [17] | Potency [18] | activation [20] 1.93%
-9.17%: max response [19]

CC(=O)c1ccc(Cl)c(Cl)c1Cl
inactive: Potency [1] > 92 µM | Potency [2] > 92 µM | Potency [3] | Potency [4] | Potency [5] | outcome [6] | Potency [7] | Potency [8] | Potency [9] | Potency [10] | Potency [11] | Potency [12] | Potency [13] | Potency [14] | Potency [15] | Potency [16] | Potency [17] | Potency [18] | activation [20] -0.636%
-2.76%: max response [19]

CC(C)S
0.793%: max response [19]
inactive: Potency [1] > 92 µM | Potency [2] > 92 µM | Potency [3] | Potency [4] | Potency [5] | outcome [6] | Potency [7] | Potency [8] | Potency [9] | Potency [10] | Potency [11] | Potency [12] | Potency [13] | Potency [14] | Potency [15] | Potency [16] | Potency [17] | Potency [18] | activation [20] -2.58%

C/C=C/C=C/C=O
inactive: Potency [1] > 92 µM | Potency [2] > 92 µM | Potency [3] | Potency [4] | Potency [5] | outcome [6] | Potency [18] | activation [20] 0.0819%
active: Potency [7] 39.8 µM | Potency [8] 50.1 µM | Potency [9] 39.8 µM | Potency [10] 50.1 µM | Potency [12] 39.8 µM | Potency [13] 39.8 µM | Potency [14] 31.6 µM | Potency [15] 31.6 µM | Potency [16] 25.1 µM | Potency [17] 25.1 µM

CCC(Cl)CC(Cl)C(Cl)C(Cl)C(Cl)C(C)Cl (stereo not drawn)
inactive: Potency [1] > 92 µM | Potency [2] > 92 µM | Potency [3] | Potency [4] | Potency [5] | outcome [6] | Potency [7] | Potency [8] | Potency [9] | Potency [10] | Potency [11] | Potency [12] | Potency [13] | Potency [14] | Potency [15] | Potency [16] | Potency [17] | Potency [18] | activation [20] -0.274%
7.22%: max response [19]

c1ccc(CSCc2ccccc2)cc1
-3.11%: max response [19]
inactive: Potency [1] > 92 µM | Potency [2] > 92 µM | Potency [3] | Potency [4] | Potency [5] | outcome [6] | Potency [7] | Potency [8] | Potency [9] | Potency [10] | Potency [11] | Potency [12] | Potency [13] | Potency [14] | Potency [15] | Potency [16] | Potency [17] | Potency [18] | activation [20] -0.759%

c1ccncc1
inactive: Potency [1] > 92 µM | Potency [2] > 92 µM | Potency [3] | Potency [4] | Potency [5] | outcome [6] | Potency [7] | Potency [8] | Potency [9] | Potency [10] | Potency [11] | Potency [12] | Potency [13] | Potency [14] | Potency [15] | Potency [16] | Potency [17] | Potency [18] | activation [20] -1.01%

C1CCCNCC1
-4.82%: max response [19]
inactive: Potency [1] > 92 µM | Potency [2] > 92 µM | Potency [3] | Potency [4] | Potency [5] | outcome [6] | Potency [7] | Potency [8] | Potency [9] | Potency [10] | Potency [11] | Potency [12] | Potency [13] | Potency [14] | Potency [15] | Potency [16] | Potency [17] | Potency [18] | activation [20] 0.178%

c1ccc(COCc2ccccc2)cc1
-0.558%: max response [19]
inactive: Potency [1] > 92 µM | Potency [2] > 92 µM | Potency [3] | Potency [4] | Potency [5] | outcome [6] | Potency [7] | Potency [8] | Potency [9] | Potency [10] | Potency [11] | Potency [12] | Potency [13] | Potency [14] | Potency [15] | Potency [16] | Potency [17] | Potency [18] | activation [20] -0.601%

C=C1CC[C@H](O)C/C1=C/C=C1\CCC[C@]2(C)[C@@H]([C@H](C)CCCC(C)C)CC[C@@H]12
inactive: Potency [2] > 92 µM | activation [20] 5.81%
active: Potency [1] 61.2 µM | activity change, negative = cytotoxicity [3] -102% | Potency [4] 31.6 µM | Potency [5] 50.1 µM | Potency [7] 39.8 µM | Potency [8] 50.1 µM | Potency [9] 50.1 µM | Potency [10] 50.1 µM | Potency [13] 50.1 µM | Potency [14] 50.1 µM | Potency [15] 50.1 µM | Potency [16] 31.6 µM | Potency [17] 39.8 µM | Potency [18] 50.1 µM

CC(=O)OC1CC(C)OC(C)O1 (stereo not drawn)
inactive: Potency [1] > 92 µM | Potency [2] > 92 µM | Potency [3] | Potency [4] | Potency [5] | outcome [6] | Potency [7] | Potency [8] | Potency [9] | Potency [10] | Potency [11] | Potency [12] | Potency [13] | Potency [14] | Potency [15] | Potency [16] | Potency [17] | Potency [18] | activation [20] -3.53% and 1.99%
1.48% and -10.6%: max response [19]
